From PubChem BioAssay (Tox21) come the findings set out here.

The structures appear in SMILES notation. Inconclusive results are not listed. Calls of active or inactive are those of the source. Unless noted, calls come from the whole dose curve; as a rule, active = well fitted curve in the direction sought with a large enough effect in the repeat runs; inconclusive = weak or mixed curves; inactive = no such curve, though single readings can be large; an effect the other way counts as inactive or inconclusive.

Test [1] in a line: qHTS assay to identify small molecule antagonists of the glucocorticoid receptor (GR) signaling pathway - cell viability counter screen (AID 720693). Note: nearly all actives have a fitted effect of over 55% in size. Note: potency is the fitted concentration of half-maximal effect. A general note: In qHTS, concentration-response curves come from the screen itself.
Test [2] is described as follows: qHTS assay for identifying genotoxic compounds that show differential cytotoxicity against isogenic chicken DT40 cell lines with known DNA damage response pathways - wild type cell line (AID 743012). Note: nearly all actives have a fitted effect of over 60% in size. Note: potency is the fitted concentration of half-maximal effect. Put shortly:
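Wild type DT40, 300 cells/well, ~0.5 h settle at 37 C/5% CO2; compounds in DMSO added by pintool; 40 h at 37 C/5% CO2; CellTiter-Glo, 30 min RT; luminescence.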

Test [3] is described as follows: qHTS assay for identifying genotoxic compounds that show differential cytotoxicity against isogenic chicken DT40 cell lines with known DNA damage response pathways - Rad54/Ku70 mutant cell line (AID 743015). Note: nearly all actives have a fitted effect of over 60% in size. Note: potency is the fitted concentration of half-maximal effect.
Test [4] deals with Androgen receptor (Homo sapiens) (UniProt P10275). Description: qHTS assay to identify small molecule agonists of the androgen receptor (AR) signaling pathway (AID 743036; active = well fitted activation curve with a large enough effect in the signal ratio in the repeat runs, with a control signal flat, not every such curve was filed as active; the % refers to the signal ratio). The essentials:
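Following a 4 h settling period, AR-UAS-bla HEK293 cells were dosed with compounds for 16 h at 37C. A 2 h room-temperature incubation with LiveBLAzer B/G FRET substrate preceded the fluorescence measurement.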

For test [5] the target is unchanged. Nature of the test: qHTS assay to identify small molecule agonists of the androgen receptor (AR) signaling pathway using the MDA cell line (AID 743040; note: nearly all actives have a fitted effect of over 20% in size). The essentials:
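Cells plated, 5 h at 37C/0% CO2; compound or DMSO pinned; 16 h at 37C; ONE-Glo added; luminescence measured after 30 min at room temperature. Reporter line: MDA-kb2 with MMTV-luciferase responsive to AR and GR.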

The nature of test [6]: qHTS assay to identify small molecule antagonists of the androgen receptor (AR) signaling pathway using the MDA cell line - cell viability counter screen (AID 743041; note: nearly all actives have a fitted effect of over 45% in size). Put shortly: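 Cells were plated at 3,000 per well and left 5 h. Compounds in DMSO were then pinned in, followed by R1881. After 16 h at 37C, CellTiter-Fluor fluorescence gave viability.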
The nature of test [7]: qHTS assay to identify small molecule antagonists of the androgen receptor (AR) signaling pathway - cell viability counter screen (AID 743033; note: nearly all actives have a fitted effect of over 45% in size; note: potency is the fitted concentration of half-maximal effect).
Test [8] has as its target Androgen receptor (Homo sapiens) (UniProt P10275). Nature of the test: qHTS assay to identify small molecule antagonists of the androgen receptor (AR) signaling pathway (AID 743035; active = well fitted inhibition curve with a large enough effect in the signal ratio in the repeat runs, not every such curve was filed as active; the % refers to the signal ratio). The essentials: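 Fluorescence from a beta-lactamase FRET substrate (LiveBLAzer B/G, 2 h, room temperature) measured inhibition of R1881-stimulated signaling in GeneBLAzer AR-UAS-bla HEK293 cells exposed to compound for 16 h at 37C.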

Test [9] has the same target. Nature of the test: qHTS assay to identify small molecule antagonists of the androgen receptor (AR) signaling pathway using the MDA cell line (AID 743042; note: nearly all actives have a fitted effect of over 55% in size). Put shortly: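 Antagonist mode: compounds plus R1881 agonist added to MDA-kb2 AR-luc cells, incubated 16 h at 37C. Luciferase reporter luminescence quantified, with multiplexed CellTiter-Fluor readout for cell viability.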

Androgen receptor (Homo sapiens), sequence (P10275 whole entry, looked up): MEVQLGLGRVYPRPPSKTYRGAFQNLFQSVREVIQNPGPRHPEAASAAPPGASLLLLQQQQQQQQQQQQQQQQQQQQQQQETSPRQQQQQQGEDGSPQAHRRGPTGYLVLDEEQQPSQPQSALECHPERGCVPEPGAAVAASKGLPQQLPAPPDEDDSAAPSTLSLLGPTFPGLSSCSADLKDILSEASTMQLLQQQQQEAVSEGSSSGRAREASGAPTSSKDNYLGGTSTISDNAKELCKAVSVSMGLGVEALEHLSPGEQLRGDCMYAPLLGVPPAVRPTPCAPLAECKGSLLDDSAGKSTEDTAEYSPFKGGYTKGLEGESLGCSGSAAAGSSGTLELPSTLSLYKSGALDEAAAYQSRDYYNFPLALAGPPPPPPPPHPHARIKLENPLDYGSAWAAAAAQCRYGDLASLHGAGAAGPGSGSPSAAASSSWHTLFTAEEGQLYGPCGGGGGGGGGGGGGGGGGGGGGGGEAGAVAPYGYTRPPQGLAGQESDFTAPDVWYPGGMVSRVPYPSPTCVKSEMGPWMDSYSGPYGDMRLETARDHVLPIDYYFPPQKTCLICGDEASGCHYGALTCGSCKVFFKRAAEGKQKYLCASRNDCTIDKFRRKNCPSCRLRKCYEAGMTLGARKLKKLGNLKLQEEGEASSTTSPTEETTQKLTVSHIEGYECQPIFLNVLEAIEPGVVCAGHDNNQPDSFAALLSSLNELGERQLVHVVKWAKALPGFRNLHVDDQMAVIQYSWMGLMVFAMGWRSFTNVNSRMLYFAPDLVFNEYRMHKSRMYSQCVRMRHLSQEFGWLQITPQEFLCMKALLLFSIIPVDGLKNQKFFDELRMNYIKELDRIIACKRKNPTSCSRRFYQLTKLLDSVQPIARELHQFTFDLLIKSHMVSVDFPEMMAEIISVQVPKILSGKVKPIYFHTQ

Regarding `C[C@@H](O[C@H]1OCCN(Cc2n[nH]c(=O)[nH]2)[C@H]1c1ccc(F)cc1)c1cc(C(F)(F)F)cc(C(F)(F)F)c1`, the Potency in [1] is 21.3 µM (active); in [2] it was 23.7 µM (active); in test [3], 23.7 µM (active). In addition, the molecule was called inactive in test [4] and in test [5].

Take `O=C1c2ccccc2C(=O)N1CCc1noc(-c2ccc(CN3CCCCCC3)s2)n1`: the Potency result in [1] and in test [6] was “inactive” throughout. For the same molecule, the Potency was 49.9 µM (active) in test [2] and 39.7 µM (active) in test [3].

Consider `CCOC(=O)[C@H](CCc1ccccc1)N[C@@H](C)C(=O)N(CC(=O)O)C1Cc2ccccc2C1`, for which the Potency entry in [1] and in test [6] was “inactive” each time. Besides, the Potency is 21.1 µM (active) in test [2] and 23.7 µM (active) in [3].

With `CC1(C)S[C@@H]2[C@H](NC(=O)C(c3ccccc3)S(=O)(=O)O)C(=O)N2[C@H]1C(=O)O` (some centres undefined), the Potency entry in test [1], in test [2], in [3], in [7] and in test [6] was “inactive” in each case.

Consider `C[C@@H](CN(C)C)CN1c2ccccc2Sc2ccccc21`, for which the Potency entry in test [1] and in test [6] was “inactive” in each case. Besides, the Potency in [2] and in test [3] was 11.4 µM (active) each time.

Consider `CCC(OCCCOC)OC(C)=O` (centres undefined), for which the Potency result in [1], in test [2], in [3], in [7] and in [6] was “inactive” each time.

On to `CN1C(C(=O)Nc2ccccn2)=C(O)c2sccc2S1(=O)=O`, for which the Potency entry in test [1], in test [2], in [3] and in test [6] was “inactive” throughout.

In the case of `COc1ccccc1Oc1c(NS(=O)(=O)c2ccc(C(C)(C)C)cc2)nc(-c2ncccn2)nc1OCCO`, the Potency result in [1], in test [2], in test [3], in [7] and in test [6] was “inactive” each time.

As to `C=CCc1ccccc1OCC(O)CNC(C)C` (centres undefined), the Potency result in test [1], in [2], in test [7], in test [8], in [6] and in test [9] was “inactive” each time. In addition, the molecule was called inactive in [4] and in test [5].

For the molecule `O=C(CCCN1CC=C(n2c(=O)[nH]c3ccccc32)CC1)c1ccc(F)cc1`, the Potency result in [1], in [7] and in test [6] was “inactive” in each case. In test [2], the Potency was 29.8 µM (active).

In the case of `O=c1c(O)c(-c2ccc(O)cc2)oc2cc(O)cc(O)c12`, the Potency result in [1], in test [7] and in test [6] was “inactive” throughout. Besides, the values for the Potency in test [2] and in [3] were 32.8 µM (active) and 36.8 µM (active), respectively.

Take `NC1[C@H]2CN(c3nc4c(cc3F)c(=O)c(C(=O)O)cn4-c3ccc(F)cc3F)C[C@@H]12` (some centres undefined): the Potency result in test [1], in test [7], in [6] and in [9] was “inactive” in each case. The results for the Potency in test [2] and in test [3] were 4.73 µM (active) and 7.5 µM (active), respectively. In addition, in test [5], the molecule was called inactive.

For the molecule `O=C1c2ccccc2C(=O)c2c(O)c(O)cc(O)c21`, the Potency entry in test [1], in [2], in test [7] and in test [9] was “inactive” throughout. Further, in test [5], the molecule was called inactive.

On to `COc1cc(N)c(Cl)cc1C(=O)NC1CCN(CCCOc2ccc(F)cc2)CC1OC` (centres undefined), for which the Potency result in test [1], in test [7] and in test [6] was “inactive” throughout. Also, the Potency in test [2] was 11.4 µM (active); in test [3], 12.7 µM (active).

For the molecule `Oc1cccc(Nc2ccccc2)c1`, the Potency entry in [1], in test [2], in [7] and in test [6] was “inactive” throughout.

As to `CC1=C(CC=O)C(C)(C)CCC1`, the Potency result in test [1], in test [7] and in test [6] was “inactive” in each case. Also, the values for the Potency in [2] and in [3] were 54.5 µM (active) and 24.3 µM (active), respectively.

Consider `CCC1NC(=O)c2cc(S(N)(=O)=O)c(Cl)cc2N1` (centres undefined), for which the Potency result in test [1], in test [2], in test [3], in test [7] and in test [6] was “inactive” in each case.

Take `OCCN1CCN(CCCN2c3ccccc3Sc3ccc(Cl)cc32)CC1`: the Potency entry in test [1] and in test [6] was “inactive” each time. The Potency in test [2] is 3.59 µM (active); in [3], 4.52 µM (active); in [7], 4.56 µM (active).

As to `CCOC(=O)C1=C(C)NC(C)=C(C(=O)OC)C1c1cccc(Cl)c1Cl` (centres undefined), the Potency result in test [1], in test [7] and in test [6] was “inactive” each time. For the same molecule, the Potency in test [2] was 23.7 µM (active).

Consider `CC(C)=CC(=O)C=C(C)C`, for which the Potency result in [1], in test [2], in test [7] and in test [6] was “inactive” throughout.

Regarding `CC(CN(C)C)C(C)(O)Cc1ccc(Cl)cc1` (centres undefined), the Potency result in test [1], in test [2], in [7], in [8], in test [6] and in test [9] was “inactive” in each case. In addition, the call in [4] and in test [5] was inactive.

With `CC1(C)O[C@@H]2C[C@H]3[C@@H]4C[C@H](F)C5=CC(=O)C=C[C@]5(C)[C@H]4[C@@H](O)C[C@]3(C)[C@]2(C(=O)CO)O1`, the Potency entry in [1], in test [2], in test [3] and in test [6] was “inactive” in each case.

As for `O=C(O)c1cccc(-c2noc(-c3ccccc3F)n2)c1`, the Potency result in test [1], in [2], in test [3], in test [7] and in test [6] was “inactive” each time.
